Reference: PubChem BioAssay AID1159580 (chemical genetic matrix, 2015)
Several values for one entry are separate records, joined by “and”; a condition that tells them apart may be missing. Equal entries are not always repeated. The campaign covered roughly 5,500 compounds. About 2,000 (36%) were called active. Inconclusive results (about 18%) are left out. No stated cut-off is given here; in the data, active means normalized growth mostly below about 0.91 (no sharp cut-off); inconclusive means no clear call, values can overlap the other calls; inactive means mostly above about 0.92. The list shows a part of the results.

Experiment: chemical genetic growth profiling, strain panel (AID 1159580);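 further: tested at 20 µM; growth read once vehicle control cultures reached saturation at 30 °C; 1 = growth at the plate median or of vehicle wells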
Conditions: S. cerevisiae deletion strains, growth OD

Measured: normalized growth

C#CC1(O)CCC2C3CCC4=CC(=O)CCC4(C)C3CCC21C (stereo unspecified)
active: locus YDR137W, strain rgp1, stronger effect = lower value 1.19 [resistant]
inactive: locus YAL021C, strain ccr4, stronger effect = lower value 0.973 | locus YAL026C, strain drs2, stronger effect = lower value 0.982 | locus YAL030W, strain snc1, stronger effect = lower value 0.995 | locus YBL061C, strain skt5, stronger effect = lower value 0.96 | locus YBR009C, strain hhf1, stronger effect = lower value 0.979 | locus YBR021W, strain FUR4, stronger effect = lower value 0.985 | locus YBR023C, strain chs3, stronger effect = lower value 0.981 | locus YBR171W, strain sec66, stronger effect = lower value 0.981 | locus YBR229C, strain ROT2, stronger effect = lower value 0.985 | locus YBR231C, strain swc5, stronger effect = lower value 0.977 | locus YBR279W, strain paf1, stronger effect = lower value 0.985 | locus YCL011C, strain gbp2, stronger effect = lower value 0.994 | locus YCL016C, strain dcc1, stronger effect = lower value 0.968 | locus YCL029C, strain bik1, stronger effect = lower value 0.984 | locus YCL069W, strain vba3, stronger effect = lower value 1 | locus YCR088W, strain abp1, stronger effect = lower value 0.992 | locus YDL005C, strain med2, stronger effect = lower value 0.976 | locus YDL035C, strain GPR1, stronger effect = lower value 0.981 | locus YDL040C, strain nat1, stronger effect = lower value 0.97 | locus YDL074C, strain BRE1, stronger effect = lower value 1.01 | locus YDL101C, strain DUN1, stronger effect = lower value 0.979 | locus YDL185W, strain tfp1, stronger effect = lower value 0.981 | locus YDL192W, strain arf1, stronger effect = lower value 0.98 | locus YDR001C, strain nth1, stronger effect = lower value 0.977 | locus YDR069C, strain doa4, stronger effect = lower value 0.933 | locus YDR101C, strain arx1, stronger effect = lower value 1.02 | locus YDR159W, strain sac3, stronger effect = lower value 0.937 | locus YDR162C, strain NBP2, stronger effect = lower value 0.971 | locus YDR195W, strain ref2 0.975 | locus YDR297W, strain sur2, stronger effect = lower value 0.98 | locus YDR318W, strain mcm21, stronger effect = lower value 0.97 | locus YDR334W, strain swr1, stronger effect = lower value 0.954 | locus YDR335W, strain msn5, stronger effect = lower value 0.981 | locus YDR388W, stronger effect = lower value 0.976 | locus YDR392W, strain spt3, stronger effect = lower value 0.918 | locus YDR502C, strain sam2, stronger effect = lower value 0.985 | locus YEL003W, strain gim4, stronger effect = lower value 0.976 | locus YEL037C, strain rad23, stronger effect = lower value 0.969 | locus YEL061C, strain CIN8 (second series), stronger effect = lower value 0.965 | locus YEL061C, strain CIN8, stronger effect = lower value 0.996 | locus YER015W, strain faa2, stronger effect = lower value 0.992 | locus YER016W, strain bim1, stronger effect = lower value 0.996 | locus YER110C, stronger effect = lower value 0.968 | locus YER111C, strain swi4, stronger effect = lower value 0.99 | locus YER155C, strain BEM2 (second series), stronger effect = lower value 1.02 | locus YER155C, strain BEM2, stronger effect = lower value 0.982 | locus YER167W, strain BCK2, stronger effect = lower value 0.994 | locus YFR010W, strain ubp6, stronger effect = lower value 0.995 | locus YGL078C, strain dbp3, stronger effect = lower value 0.95 | locus YGL086W, strain mad1, stronger effect = lower value 1.01 | locus YGL167C, strain pmr1, stronger effect = lower value 0.976 | locus YGL173C, strain kem1, stronger effect = lower value 0.986 | locus YGL227W, strain vid30, stronger effect = lower value 0.983 | locus YGL240W, strain doc1, stronger effect = lower value 0.987 | locus YGL248W, strain PDE1, stronger effect = lower value 0.99 | locus YGL253W, strain hxk2, stronger effect = lower value 0.978 | locus YGR135W, strain pre9, stronger effect = lower value 0.947 | locus YGR252W, strain gcn5, stronger effect = lower value 0.956 | locus YHR013C, strain ard1, stronger effect = lower value 0.994 | locus YHR027C, strain rpn1, stronger effect = lower value 0.948 | locus YHR030C, strain SLT2, stronger effect = lower value 0.998 and 1 | locus YHR079C, strain IRE1 (second series), stronger effect = lower value 0.983 | locus YHR079C, strain IRE1, stronger effect = lower value 1 | locus YHR094C, strain hxt1, stronger effect = lower value 0.968 | locus YHR129C, strain ARP1, stronger effect = lower value 0.999 | locus YHR142W, strain chs7, stronger effect = lower value 0.98 | locus YHR200W, strain rpn10, stronger effect = lower value 0.986 | locus YIL066C, strain RNR3, stronger effect = lower value 0.989 | locus YIL073C, strain SPO22, stronger effect = lower value 0.933 | locus YIL125W, strain kgd1, stronger effect = lower value 0.978 | locus YIR030C, strain dcg1, stronger effect = lower value 0.984 | locus YJL092W, strain hpr5, stronger effect = lower value 0.977 | locus YJL095W, strain BCK1 (second series), stronger effect = lower value 0.981 | locus YJL095W, strain BCK1, stronger effect = lower value 0.981 and 1.01 | locus YJL115W, strain asf1, stronger effect = lower value 0.954 | locus YJL129C, strain trk1, stronger effect = lower value 0.97 | locus YJL134W, strain LCB3, stronger effect = lower value 0.983 | locus YJL154C, strain vps35, stronger effect = lower value 0.972 | locus YJL164C, strain tpk1, stronger effect = lower value 0.978 | locus YJL166W, strain qcr8, stronger effect = lower value 0.983 | locus YJL168C, strain set2, stronger effect = lower value 0.977 | locus YJL187C, strain SWE1 (second series), stronger effect = lower value 1.01 | locus YJR043C, strain POL32, stronger effect = lower value 1.03 | locus YJR066W, strain TOR1, stronger effect = lower value 0.957 | locus YJR075W, strain HOC1, stronger effect = lower value 1
